Source: PubChem BioAssay
APOBEC3A inh: human APOBEC3A DNA deaminase inhibition; P31941; recombinant A3A, FAM/TAMRA ssDNA deamination fluorescence; inhibition, % at 20 µM; 330,000 tested, 0.41% active; AID 493011;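 active = at least 40% inhibition at 20 µM here, with at most 30% in a related deaminase screen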;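 also: plate controls were A3A with DMSO for no effect and wells lacking A3A enzyme for full effect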
PHOSPHO1 block: blocks human PHOSPHO1 phosphatase activity. Q8TCT1. recombinant PHOSPHO1, absorbance phosphatase assay. inhibition, % at 13.3 µM. 290,000 tested, 1.1% active; in the data active = inhibition above about 60%
Target sequence (Q8TCT1 whole entry, looked up): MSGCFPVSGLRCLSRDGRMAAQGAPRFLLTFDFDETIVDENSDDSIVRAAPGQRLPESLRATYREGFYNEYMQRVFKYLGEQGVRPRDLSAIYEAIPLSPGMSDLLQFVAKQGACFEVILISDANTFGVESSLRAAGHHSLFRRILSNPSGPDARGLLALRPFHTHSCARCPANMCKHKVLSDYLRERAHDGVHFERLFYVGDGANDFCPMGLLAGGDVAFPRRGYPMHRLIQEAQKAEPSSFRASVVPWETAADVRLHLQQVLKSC
PABP FP inh: PABP-poly(A) binding inhibition; P11940; PABP-poly(A) RNA binding, fluorescence polarization; calls only at 35 µM; 290,000 tested, 1% active; AID 2014;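 also: calls also rest on retests at 20 µM and on dose response follow-up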
APOBEC3G inh: inhibitors of human APOBEC3G DNA deaminase. Q9HC16. recombinant A3G, ssDNA deamination FAM/TAMRA fluorescence. inhibition, % at 20 µM. 330,000 tested, 0.28% active;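 active = inhibition of at least 40% at 20 µM, with no more than 30% in the related APOBEC3A deaminase screen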;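 also: plate controls were DMSO wells with A3G for no effect and wells lacking A3G enzyme for full effect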
PABP1 MLLE inh: blocks PAM2 peptide binding to the PABP1 MLLE domain. P11940. GST-MLLE / FITC-PAM2 fluorescence polarization. inhibition, % at 20 µM. 360,000 tested, 0.36% active. AID 588489; in the data active = inhibition above about 35%, passing the limit was not always enough;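 also: plate controls were DMSO wells with GST-MLLE for no effect and wells lacking GST-MLLE protein for full effect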
eIF4H inh: inhibitors of RNA binding by human eIF4H; inhibition, % at 35 µM; Q15056; 290,000 tested, 0.94% active; eIF4H fluorescence polarization binding assay;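 also: calls also rest on retests at 20 µM and on dose response follow-up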
The depositor's hits bear a star. Only some compounds are listed: those with a hit (about 2.6% of all), similar ones and a draw of the others. Unless noted, no rule for the calls is given here.

CC(Cc1ccccc1)C(=O)N[C@@H](CO)Cc1ccccc1 (stereo partly specified) was read as APOBEC3A inh -2, PHOSPHO1 block 13, PABP FP inh active, APOBEC3G inh -10, PABP1 MLLE inh -2 and eIF4H inh active.
For COc1cccc(Nc2nc(-c3sc(N)nc3C)cs2)c1 the results were APOBEC3A inh 4, PHOSPHO1 block 66*, PABP FP inh inactive, APOBEC3G inh 5, PABP1 MLLE inh -29 and eIF4H inh 12.
COc1cccc(/C=C/C(=O)c2ccc(NC3=NCCCS3)cc2)c1 was read as APOBEC3A inh -4, PHOSPHO1 block -90, PABP FP inh active, APOBEC3G inh -9, PABP1 MLLE inh -10 and eIF4H inh active.
Screening COC(=O)C(Cc1ccccc1)NC(=S)NC(=O)c1ccccc1 (stereo unspecified) returned APOBEC3A inh -3, PHOSPHO1 block 16, PABP FP inh inactive, APOBEC3G inh 7, PABP1 MLLE inh 11 and eIF4H inh -6.
For COc1cccc(C(=O)NC2=NCCS2)c1OC the results were APOBEC3A inh -1, PHOSPHO1 block 48, PABP FP inh inactive, APOBEC3G inh -4, PABP1 MLLE inh 40* and eIF4H inh -9.
`Clc1ccc(N=c2ssnc2Cl)nc1` gave APOBEC3A inh -1, PHOSPHO1 block 92*, PABP FP inh inactive, APOBEC3G inh 20, PABP1 MLLE inh -28 and eIF4H inh 17.
`O=[N+]([O-])c1cccc(C2Nc3cccc4cccc(c34)N2)c1` gave APOBEC3A inh 8, PHOSPHO1 block 6, PABP FP inh inactive, APOBEC3G inh 18, PABP1 MLLE inh 16 and eIF4H inh 44.
`CC(=O)Nc1cccc(NC(=O)c2cc(-c3cccnc3)nc3ccc(Cl)cc23)c1` gave APOBEC3A inh -6, PHOSPHO1 block -7, PABP FP inh inactive, APOBEC3G inh -4, PABP1 MLLE inh -15 and eIF4H inh -4.
O=C(NC(=S)Nc1cccc2c(O)cccc12)c1ccco1 was read as APOBEC3A inh 3, PHOSPHO1 block 2, PABP FP inh active, APOBEC3G inh 4, PABP1 MLLE inh 25 and eIF4H inh 66*.
`O=C(NCCCN1CCOCC1)c1cccs1` gave APOBEC3A inh 0, PHOSPHO1 block 26, PABP FP inh inactive, APOBEC3G inh -2, PABP1 MLLE inh 7 and eIF4H inh 1.
For COCC(C)n1c(C)cc(C(=O)CSc2nnc(Nc3ccccc3F)s2)c1C (stereo unspecified) the results were APOBEC3A inh 4, PHOSPHO1 block 80*, PABP FP inh inactive, APOBEC3G inh -3, PABP1 MLLE inh -42 and eIF4H inh 0.
`CCOC(=O)c1sc(N/N=C/c2cccc(C)c2)nc1C` gave APOBEC3A inh -5, PHOSPHO1 block 30, PABP FP inh inactive, APOBEC3G inh -12, PABP1 MLLE inh -9 and eIF4H inh -2.
CCCCCCn1c(=O)c(-c2ccccc2)c(O)c2ccccc21 was read as APOBEC3A inh -5, PHOSPHO1 block -9, PABP FP inh inactive, APOBEC3G inh -6, PABP1 MLLE inh 9 and eIF4H inh -2.
O=C(CCCN1C(=O)/C(=C/c2ccco2)SC1=S)Nc1ccccc1C(=O)O was read as APOBEC3A inh 99, PHOSPHO1 block -114, PABP FP inh active, APOBEC3G inh 90, PABP1 MLLE inh 8 and eIF4H inh 100*.
For Oc1c(Br)cc(Br)cc1C=Nc1ccc2[nH]ncc2c1 the results were APOBEC3A inh 12, PHOSPHO1 block 35, PABP FP inh inactive, APOBEC3G inh 3, PABP1 MLLE inh -76 and eIF4H inh 37.
Cc1ccc(S(=O)(=O)CCSc2cccc(C(=O)O)c2)cc1 was read as APOBEC3A inh -3, PHOSPHO1 block 25, PABP FP inh inactive, APOBEC3G inh -7, PABP1 MLLE inh 44* and eIF4H inh 5.
`O=C(NNC(=S)NC(=O)c1ccccc1[N+](=O)[O-])c1ccccc1[N+](=O)[O-]` gave APOBEC3A inh -2, PHOSPHO1 block 85*, PABP FP inh inactive, APOBEC3G inh 3, PABP1 MLLE inh 18 and eIF4H inh 16.
COc1cccc(CC(NC(C)=O)C(=O)NC2CCN(c3c(Cc4ccccc4)c(C)nc4ncnn34)CC2)c1 (stereo unspecified) was read as APOBEC3A inh 2, PHOSPHO1 block -18, PABP FP inh inactive, APOBEC3G inh 2, PABP1 MLLE inh 10 and eIF4H inh 2.
For Cc1ccc(S(=O)(=O)Cc2ccc(C(=O)O)o2)cc1 the results were APOBEC3A inh 86, PHOSPHO1 block -4, PABP FP inh active, APOBEC3G inh 37, PABP1 MLLE inh 22 and eIF4H inh 86*.
Screening O=C(O)[C@H]1Cc2ccccc2CN1S(=O)(=O)c1ccc(F)cc1 returned APOBEC3A inh 0, PHOSPHO1 block 20, PABP FP inh inactive, APOBEC3G inh -2, PABP1 MLLE inh 2 and eIF4H inh 4.
Screening O=C(N/N=C/C=C/c1ccccc1)c1cccnc1 returned APOBEC3A inh -6, PHOSPHO1 block -10, PABP FP inh inactive, APOBEC3G inh -1, PABP1 MLLE inh -2 and eIF4H inh 2.
`CN(C(=O)CSc1nnc(C(F)(F)F)n1N)C1CCS(=O)(=O)C1` (stereo unspecified) gave APOBEC3A inh -1, PHOSPHO1 block 45, PABP FP inh inactive, APOBEC3G inh 1, PABP1 MLLE inh 9 and eIF4H inh 0.
CC(C)(C)C(=O)CNCC(=O)C(C)(C)C was read as APOBEC3A inh -1, PHOSPHO1 block 17, PABP FP inh inactive, APOBEC3G inh -1, PABP1 MLLE inh 11 and eIF4H inh 8.
For O=C(/C=C/c1ccco1)Nc1ccccc1C(=O)Nc1cccc(C(=O)O)c1 the results were APOBEC3A inh 21, PHOSPHO1 block 28, PABP FP inh active, APOBEC3G inh -1, PABP1 MLLE inh 4 and eIF4H inh inconclusive.
`Cc1cccc(OCCCC(=O)NNC(=O)c2ccccn2)c1` gave APOBEC3A inh -1, APOBEC3G inh 1 and PABP1 MLLE inh -5.
Screening CC(C)N1CCN(S(=O)(=O)c2ccccc2)c2ccccc21 returned PABP1 MLLE inh 7.
N#Cc1c(Nc2cccc(F)c2)sc2c(O)cc(=O)[nH]c12 was read as APOBEC3A inh 3, PHOSPHO1 block -8, PABP FP inh active, APOBEC3G inh 4, PABP1 MLLE inh -84 and eIF4H inh 56*.
`Cc1ccc(-n2c(N)c(C(=O)NCc3ccco3)sc2=S)cc1` gave APOBEC3A inh -1, PHOSPHO1 block 23, PABP FP inh inactive, APOBEC3G inh -4, PABP1 MLLE inh 15 and eIF4H inh 3.
Screening O=S(=O)(Nc1ccc(Br)cc1)c1cccc(NC(=S)NCCN2CCOCC2)c1 returned APOBEC3A inh -4, PHOSPHO1 block 2, PABP FP inh inactive, APOBEC3G inh -6, PABP1 MLLE inh 22 and eIF4H inh 1.
